CF NFkB block: inhibitors of cystic fibrosis induced NF-kB; KKLEB NF-kB-GFP reporter, PAF-induced, GFP fluorescence overnight; inhibition, % at 5 µM; actives 0.86% (n = 360,000); AID 588850;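 active = at least 50% inhibition at 5 µM, scaled per plate between neutral and stimulator controls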;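 also: PAF is a Pseudomonas aeruginosa culture filtrate used as stimulus; plate controls were PAF-stimulated DMSO wells for no effect and unstimulated DMSO wells for full effect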
HIF-2a block: inhibitors of HIF-2a; 786-0 RCC cells HIF-2a reporter, luciferase luminescence, overnight; inhibition, % at 18.8 µM; actives 0.72% (n = 360,000);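 active = inhibition of the luminescence signal of 40% or more relative to plate controls, in a single-dose primary screen at 18.75 µM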
TROY signal inh: inhibitors of TROY-dependent NF-kB signaling; actives 0.98% (n = 360,000); Q293 LMP1-TROYcd NF-kB luciferase reporter, 4 h; inhibition, % at 10 µM; AID 1347056;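 active = compounds whose plate-normalised and pattern-corrected inhibition of the luciferase reporter signal at the single screening dose is 50% or more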
Peg3 prom inh-1: inhibitors of Peg3 promoter; HeLa PEG-Prom luciferase reporter, luminescence, overnight; inhibition, % at 20 µM; actives 1.7% (n = 360,000); AID 588405;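 active = inhibition of at least 50% at 20 µM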
KKLEB tox: CF airway cell cytotoxicity counter-screen; KKLEB CF airway cells viability, ATPlite luminescence, overnight; hits give low values; cells stimulated with P. aeruginosa culture filtrate; activity change (cytotoxicity), % at 5 µM; actives 0.36% (n = 360,000);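 active = corrected activity change at or below -50% at 5 µM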
TWEAK Fn14 block: TWEAK-Fn14 signaling inhibition; TWEAK-stimulated Fn14 reporter cells, luciferase luminescence, 8 h; inhibition, % at 10 µM; AID 1159606; actives 2% (n = 360,000); in the data active = inhibition above about 50%
Peg3 prom inh-2: confirmation of Peg3 promoter inhibitors; actives 84% (n = 1,300); inhibition, % at 20 µM; shares compounds with Peg3 prom inh-1; HeLa PEG-Prom luciferase reporter, luminescence, overnight;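 active = at 20 µM dose, 40% or more inhibition averaged across four replicates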
CF NFkB conf: CF NF-kB inhibition confirmation, single concentration. shares compounds with CF NFkB block. KKLEB CF airway cells, PAF-induced NF-kB-GFP fluorescence, overnight. inhibition, % at 5 µM. actives 64% (n = 1,300). AID 602472; in the data active = inhibition above about 40%;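 also: stimulus PAF is a Pseudomonas aeruginosa filtrate and not platelet activating factor; plate controls were DMSO wells with stimulus for no effect and unstimulated DMSO wells for full effect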
Mdm2-MdmX confirm: confirmation of inhibitors of human Mdm2/MdmX interaction, set 2; SaOS-2 split-luciferase Mdm2/MdmX complementation, luminescence; actives 99% (n = 740); AID 504601; inhibition, % at 8 µM; shares compounds with HIF-2a block;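 active = mean inhibition of the luminescence signal across two replicates at or above 26 percent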
Target sequence (O15151 whole entry, looked up): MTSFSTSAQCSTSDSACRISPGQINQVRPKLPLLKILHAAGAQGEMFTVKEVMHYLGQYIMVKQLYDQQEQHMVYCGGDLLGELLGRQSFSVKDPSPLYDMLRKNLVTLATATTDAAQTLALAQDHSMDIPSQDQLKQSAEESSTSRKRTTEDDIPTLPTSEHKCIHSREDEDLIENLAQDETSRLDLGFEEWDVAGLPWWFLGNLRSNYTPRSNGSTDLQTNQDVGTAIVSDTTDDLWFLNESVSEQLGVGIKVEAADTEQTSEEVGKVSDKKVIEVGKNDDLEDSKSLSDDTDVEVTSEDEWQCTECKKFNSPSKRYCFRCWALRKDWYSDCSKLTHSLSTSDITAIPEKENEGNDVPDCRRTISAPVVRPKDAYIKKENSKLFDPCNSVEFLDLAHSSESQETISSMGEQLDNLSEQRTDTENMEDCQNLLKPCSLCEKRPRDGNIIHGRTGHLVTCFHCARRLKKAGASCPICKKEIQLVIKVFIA
Target sequence (Q00987 whole entry, looked up): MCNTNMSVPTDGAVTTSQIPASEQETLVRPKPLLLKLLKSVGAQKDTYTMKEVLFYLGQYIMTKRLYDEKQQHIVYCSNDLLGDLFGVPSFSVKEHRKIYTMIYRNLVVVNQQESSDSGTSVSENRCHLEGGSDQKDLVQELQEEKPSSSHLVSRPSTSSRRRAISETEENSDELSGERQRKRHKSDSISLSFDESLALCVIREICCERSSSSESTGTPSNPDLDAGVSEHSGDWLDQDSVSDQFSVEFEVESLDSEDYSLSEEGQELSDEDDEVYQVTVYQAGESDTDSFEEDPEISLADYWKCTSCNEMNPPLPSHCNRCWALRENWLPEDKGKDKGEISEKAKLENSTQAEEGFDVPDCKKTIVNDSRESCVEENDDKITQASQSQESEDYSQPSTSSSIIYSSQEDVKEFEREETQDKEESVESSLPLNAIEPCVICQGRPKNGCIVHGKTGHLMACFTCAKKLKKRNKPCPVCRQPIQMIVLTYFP
HIF-2a inh conf: confirmation of HIF-2a inhibitors; shares compounds with HIF-2a block; 786-0 RCC cells, HIF-2a luciferase reporter luminescence, overnight; actives 56% (n = 1,800); AID 651580; inhibition, % at 18.8 µM;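 active = mean inhibition across four replicates of at least 40 percent at the single tested concentration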
HIF-1a counter: counter-screen for HIF-2a inhibitors: HIF-1a inhibition in MiaPaCa-2 cells; shares compounds with HIF-2a block; MiaPaCa-2 HIF-1a luciferase reporter, desferoxamine, overnight; inhibition, % at 18.8 µM; actives 72% (n = 1,800);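 active = mean inhibition of the reporter signal across four replicates at the single tested dose of 50% or more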
An asterisk follows results filed as active; · = no result shown. Only some compounds are listed: those with a hit (about 4% of all), similar ones and a draw of the others.

SMILES	CF NFkB block	HIF-2a block	TROY signal inh	Peg3 prom inh-1	KKLEB tox	TWEAK Fn14 block	Peg3 prom inh-2	HIF-2a inh conf	HIF-1a counter	others
COc1ccc(-c2cc(=O)oc3c(C)c(O)ccc23)cc1	83*	17	61*	40	15	72*	·	·	·	CF NFkB conf=92*;Mdm2-MdmX confirm=92*
O=C1CSC(=S)N1Cc1cccnc1	21	47*	6	96*	-22	47	50*	·	·	Mdm2-MdmX confirm=101*
O=Cc1c(NCc2ccccc2Cl)c2ccccc2[nH]c1=O	-6	10	-1	16	-2	-14	·	·	·
CCOc1cc(/C=N/N=C(N)N)ccc1OCc1ccc(Cl)cc1	6	97*	-14	99*	-24	10	97*	-11	107*
O=C(CCl)Nc1ccccc1Sc1ccc(Cl)cc1	5	34	-15	106*	-9	88*	85*	·	·	Mdm2-MdmX confirm=103*
COc1ccc(S(=O)(=O)N2CCOCC2)cc1NC(=O)COC(=O)C1CCC1	-9	9	3	-10	-1	11	·	·	·
CC(C)CNC(=O)c1coc(=O)c(Br)c1	74*	70*	4	74*	-12	48	·	-12	52*	CF NFkB conf=95*
CCCCC(=O)NC(c1ccccc1)c1ccc2cccnc2c1O (stereo not drawn)	-14	0	11	55*	0	20	88*	·	·	Mdm2-MdmX confirm=87*
O=[N+]([O-])c1ccc(NC(=S)NCCc2ccccc2)cc1	4	-156	11	-102	-12	1	·	·	·
Cc1nn(C(C)(C)C)c(C)c1/C=N/OC(=O)Nc1ccc(Cl)cc1	1	91*	82*	96*	-56*	103*	95*	96*	103*	Mdm2-MdmX confirm=101*
CC(C)(C)OC(=O)NCc1ccc(NC(=O)c2nc[nH]c2C(=O)Nc2cc(Br)ccc2F)cc1	12	-1	2	14	-39	-32	·	·	·
COc1ccc(/C=C2/SC(=S)N(Cc3ccccc3)C2=O)cc1O	-5	-111	-27	-151	7	-22	·	·	·
Cc1nc(Sc2nnnn2C)c2c3c(sc2n1)CCC3	52*	55*	23	55*	-3	78*	29	28	-9	CF NFkB conf=33
COc1cccc(/C=N/Nc2ncccc2[N+](=O)[O-])c1OC	3	51*	75*	72*	-6	100*	62*	74*	31
Oc1ccccc1N=N/C(=N/Nc1ccccc1O)c1ccccc1	-4	13	5	0	10	19	·	·	·
N#C/C(=C\c1cccc([N+](=O)[O-])c1)C(=O)NCc1ccc(Cl)cc1	5	66*	-16	111*	0	9	96*	60*	106*
O=C(CSc1ccccc1)Nc1ccc(Cl)c(S(=O)(=O)N2CCOCC2)c1	7	-9	11	4	-6	3	·	·	·
O=C(Nc1cc(=O)[nH]c(=O)[nH]1)c1cccc(Br)c1	21	10	17	9	-27	11	·	·	·
Cc1oc(-c2ccc3c(c2)OCCO3)cc1C(=O)O	9	81*	84*	96*	-6	106*	89*	92*	92*
Cc1ccc(SCC(=O)c2c(C)[nH]c3ccccc23)cc1	-2	10	-8	6	-8	-1	·	·	·
CC1Cc2ccccc2N1S(=O)(=O)c1cccc(C(=O)OCC(=O)NCc2ccco2)c1 (stereo not drawn)	3	13	14	5	-1	-11	·	·	·
CN(C)S(=O)(=O)c1cccc(NC(=S)NCc2ccco2)c1	2	-2	19	2	-9	-1	·	·	·
COCCNC(=O)C(OC(=O)c1ccco1)c1ccccc1F (stereo not drawn)	-19	18	-1	7	9	-3	·	·	·
CCc1nc2ccc(C(=O)N(C)CC(=O)Nc3cccc(F)c3)cc2nc1CC	22	5	13	15	-9	-7	·	·	·
C(=N\Nc1nc2ccccc2[nH]1)/c1ccccn1	-30	73*	82*	86*	-43	100*	76*	-19	-36
SMILES	CF NFkB block	HIF-2a block	TROY signal inh	Peg3 prom inh-1	KKLEB tox	TWEAK Fn14 block	Peg3 prom inh-2	HIF-2a inh conf	HIF-1a counter	others
Cc1cccc(NC(=O)CSCC(=O)N(C)Cc2ccc(Cl)c(Cl)c2)c1	-14	10	3	2	-18	-1	·	·	·
COCCn1nnnc1C(c1ccccn1)N1CCN(c2cc(C)ccc2C)CC1 (stereo not drawn)	-20	5	-23	9	-4	-12	·	·	·
CC(C)(C)c1ccc(Cn2c(=O)cnc3ccccc32)cc1	25	62*	81*	86*	-11	92*	77*	66*	86*
C/C(=N\NC(=O)c1nnn(-c2nonc2N)c1-c1ccccc1)c1ccccc1O	19	7	15	73*	-1	13	67*	·	·	Mdm2-MdmX confirm=84*
O=C(Nc1cccc(C(F)(F)F)c1)c1ccc(-n2cncn2)nc1	6	6	-2	-5	4	1	·	·	·
O=C(O)/C=C/c1ccc([N+](=O)[O-])o1	7	7	1	6	12	3	·	·	·
C=CCn1c2ccccc2c(=O)c2cc(C#CC[C@@H](C)O)ccc21	11	-297	-122	-277	-5	-132	·	·	·
Cn1nc(-c2ccccc2)c(COC(=O)c2cccc(Cl)c2)c1S(=O)(=O)c1ccccc1	2	7	17	20	1	-1	·	·	·
Cc1ccc(S(=O)(=O)n2cc(-c3ccccc3)c3ccccc32)cc1	53*	0	14	-8	-12	14	·	·	·	CF NFkB conf=78*
C/C(=N\Nc1ccc2nncn2n1)c1ccccn1	-13	-6	-10	60*	9	-19	60*	·	·	Mdm2-MdmX confirm=83*
COc1ccccc1NC(=O)c1cc2c(CO)cnc(C)c2oc1=Nc1ccc(OC)c(OC)c1	86*	1	-20	56*	-49	-17	·	·	·	CF NFkB conf=85*
